Data on 5 compounds can be found in PubChem BioAssay (NCI).

Compounds without any hit were thinned out: in the full panel of roughly 79,000, 15% have a hit. A number with no mark means an inactive call. Calls of active or inactive are those of the source. No stated cut-off is given here; in the data, active means growth inhibition above about 70%; inactive means the rest.

Assay [1] can be described thus: NCI Yeast Anticancer Drug Screen. Data for the rad50 strain (AID 155).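 Further: 0% = growth of vehicle-only cultures of the same strain.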 The conditions noted are these: S. cerevisiae rad50 strain growth inhibition, hits give high values. A digest of the protocol:
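A DNA repair-deficient yeast mutant serves as the test organism; compound-induced growth inhibition is calculated against vehicle-treated cells.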

Assay [2] can be described thus: NCI Yeast Anticancer Drug Screen. Data for the mec2-1 strain (AID 157). The conditions noted are these: S. cerevisiae mec2-1 strain, hits give high values. A digest of the protocol:
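mec2-1 yeast strain, carrying an alteration in DNA damage repair or cell cycle control, was exposed to compounds; growth inhibition was measured relative to vehicle-treated controls.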

Assay [3] is described as follows: NCI Yeast Anticancer Drug Screen. Data for the sgs1 mgt1 strain (AID 161).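 Further: 0% = growth of cultures given vehicle only.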 The settings on record: S. cerevisiae sgs1 mgt1 strain, hits give high values. In a few lines:
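Compounds are added to genetically altered yeast, and growth is compared with cultures given vehicle alone to give percent inhibition.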

Assay [4] is described as follows: NCI Yeast Anticancer Drug Screen. Data for the cln2 rad14 strain (AID 165).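 Further: 0% = growth equal to vehicle treated cultures.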 The settings on record: S. cerevisiae cln2 rad14 strain, hits give high values. In a few lines: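 Yeast carrying cln2 and rad14 alterations (cell cycle control and DNA damage repair) were exposed to compounds. Growth inhibition was measured against vehicle-treated controls.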
Assay [5] can be described thus: NCI Yeast Anticancer Drug Screen. Data for the bub3 strain (AID 167). The conditions noted are these: S. cerevisiae bub3 mutant strain, hits give high values. In a few lines:
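Inhibition values come from growth of compound-treated mutant yeast normalised to vehicle-treated controls.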

Assay [6] can be described thus: NCI Yeast Anticancer Drug Screen. Data for the mlh1 rad18 strain (AID 175). The settings on record: S. cerevisiae mlh1 rad18 strain growth inhibition, hits give high values. A digest of the protocol:
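Growth inhibition of the yeast strain was measured after compound exposure and expressed relative to vehicle-treated controls. The strain carries defined defects in DNA damage repair.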

The mark [7] stands for this setting: at 5.0 µM (retest, dose inferred, filed as 0.5).
Setting [8] is: at 50.0 µM (retest, dose inferred, filed as 5.0).

For `O=C(Nc1ccccc1-c1nn(CN2CCNCC2)c(=S)n(CN2CCNCC2)c1=O)C(F)(F)F`, the growth inhibition is 0% in assay [1] (setting [7]); 17% in assay [1] (setting [8]); 7.5% in assay [1] (at 50.0 µM); 0% in assay [2] (setting [7]); 10% in assay [2] (setting [8]); 25.9% in assay [2] (at 50.0 µM). Further, the growth inhibition in assay [3] (setting [7]) was -2%; in assay [3] (setting [8]), 13%; in assay [3] (at 50.0 µM), 12.6%; in assay [4] (setting [7]) it was -4%; in assay [4] (setting [8]) it was 10%; in assay [4] (at 50.0 µM), 68.1%. The growth inhibition in assay [5] (setting [7]) is 1%; in assay [5] (setting [8]), 0%; in assay [5] (at 50.0 µM), 8.65%; in assay [6] (setting [7]), -2%; in assay [6] (setting [8]) it was 14%; in assay [6] (at 50.0 µM), 38.6%.

Take `Cc1cccc(C)c1NC(=O)/C(Cl)=C(/Cl)C(=O)O`: the growth inhibition was 66% in assay [1] (setting [7]); 98% (active) in assay [1] (setting [8]); 91.2% (active) in assay [1] (at 50.0 µM); 67% in assay [2] (setting [7]); 99% (active) in assay [2] (setting [8]); 86.2% (active) in assay [2] (at 50.0 µM). In addition, the growth inhibition is 82% (active) in assay [3] (setting [7]); 98% (active) in assay [3] (setting [8]); 88% (active) in assay [3] (at 50.0 µM); 47% in assay [4] (setting [7]); 81% (active) in assay [4] (setting [8]); 82.8% (active) in assay [4] (at 50.0 µM). Moreover, the growth inhibition was 85% (active) in assay [5] (setting [7]); 99% (active) in assay [5] (setting [8]); 90% (active) in assay [5] (at 50.0 µM); 63% in assay [6] (setting [7]); 99% (active) in assay [6] (setting [8]); 93.8% (active) in assay [6] (at 50.0 µM).

For the compound `CCC[CH2][Sn]([CH2]CCC)([O]C(=O)c1cc(OC)c(OC)cc1OC)[O]C(=O)c1cc(OC)c(OC)cc1OC`, the growth inhibition was 88% (active) in assay [1] (setting [7]); 88% (active) in assay [1] (setting [8]); 89.8% (active) in assay [1] (at 50.0 µM); 90% (active) in assay [2] (setting [7]); 90% (active) in assay [2] (setting [8]); 91.5% (active) in assay [2] (at 50.0 µM). Besides, the growth inhibition in assay [3] (setting [7]) is 87% (active); in assay [3] (setting [8]), 87% (active); in assay [3] (at 50.0 µM), 90.1% (active); in assay [4] (setting [7]), 79% (active); in assay [4] (setting [8]), 79% (active); in assay [4] (at 50.0 µM) it was 91.2% (active). Moreover, the growth inhibition in assay [5] (setting [7]) was 85% (active); in assay [5] (setting [8]), 85% (active); in assay [5] (at 50.0 µM), 87.2% (active); in assay [6] (setting [7]), 84% (active); in assay [6] (setting [8]) it was 84% (active); in assay [6] (at 50.0 µM), 89.5% (active).

For `c1ccc2[nH]c(CN(CCN(Cc3nc4ccccc4[nH]3)Cc3nc4ccccc4[nH]3)Cc3nc4ccccc4[nH]3)nc2c1`, the growth inhibition is 97% (active) in assay [1] (setting [7]); 95% (active) in assay [1] (setting [8]); 91.1% (active) in assay [1] (at 50.0 µM); 97% (active) in assay [2] (setting [7]); 97% (active) in assay [2] (setting [8]); 91.5% (active) in assay [2] (at 50.0 µM). Moreover, the growth inhibition is 99% (active) in assay [3] (setting [7]); 96% (active) in assay [3] (setting [8]); 91% (active) in assay [3] (at 50.0 µM); 99% (active) in assay [4] (setting [7]); 94% (active) in assay [4] (setting [8]); 90.3% (active) in assay [4] (at 50.0 µM). The growth inhibition in assay [5] (setting [7]) is 99% (active); in assay [5] (setting [8]), 95% (active); in assay [5] (at 50.0 µM) it was 89% (active); in assay [6] (setting [7]), 96% (active); in assay [6] (setting [8]), 93% (active); in assay [6] (at 50.0 µM), 89.7% (active).

For `N#Cc1c2c(c(N=[N+]=[N-])n3c1nc1ccccc13)CCCC2`, the growth inhibition in assay [1] (setting [7]) is 47%; in assay [1] (setting [8]) it was 95% (active); in assay [1] (at 50.0 µM), 87.2% (active); in assay [2] (setting [7]) it was 36%; in assay [2] (setting [8]), 98% (active); in assay [2] (at 50.0 µM), 92.3% (active). In addition, the growth inhibition in assay [3] (setting [7]) was 45%; in assay [3] (setting [8]), 99% (active); in assay [3] (at 50.0 µM), 91.5% (active); in assay [4] (setting [7]), 28%; in assay [4] (setting [8]) it was 97% (active); in assay [4] (at 50.0 µM), 90% (active). The growth inhibition was 43% in assay [5] (setting [7]); 95% (active) in assay [5] (setting [8]); 90.9% (active) in assay [5] (at 50.0 µM); 50% in assay [6] (setting [7]); 98% (active) in assay [6] (setting [8]); 89.7% (active) in assay [6] (at 50.0 µM).
